USP1 inh = USP1/UAF1 (human) deubiquitinase inhibition | AID 743255 | O94782 | 0.23% of 390,000 active | Potency, µM (series often up to 57.1 µM), most hits filed as inhibitors | recombinant USP1/UAF1, Ub-Rhodamine cleavage fluorescence; note: nearly all actives have a fitted effect of over 60% in size
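High-throughput fluorogenic screen: 1nM USP1/UAF1 complex, Ub-Rho substrate 150nM final, 50mM HEPES pH 7.8 with 0.5mM EDTA, 0.1 mg/ml BSA, 1mM TCEP and 0.01% Tween-20.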
D1 antagonist = antagonists of human D1 dopamine receptor; HEK293 TREx D1 cells, calcium flux, dopamine EC80; active compounds read low; 3.2% of 360,000 active; activity change, negative = inhibition, % at 10 µM; P21728; AID 504652; in the data active = activity change below about -30%
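Allosteric or orthosteric antagonism assessed as attenuation of the calcium response to EC80 dopamine, added 180 s after compound, in induced HEK293 Trex D1 cells loaded with no-wash calcium dye.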
TRHR agonist-1 = TRH receptor (human) agonism | P34981 | activation, % at 2 µM | 0.18% of 360,000 active | AID 493084 | TRHR cells, calcium flux fluo-8, FDSS agonist mode; in the data active = activation above about 30%
Target sequence (P34981 whole entry, looked up): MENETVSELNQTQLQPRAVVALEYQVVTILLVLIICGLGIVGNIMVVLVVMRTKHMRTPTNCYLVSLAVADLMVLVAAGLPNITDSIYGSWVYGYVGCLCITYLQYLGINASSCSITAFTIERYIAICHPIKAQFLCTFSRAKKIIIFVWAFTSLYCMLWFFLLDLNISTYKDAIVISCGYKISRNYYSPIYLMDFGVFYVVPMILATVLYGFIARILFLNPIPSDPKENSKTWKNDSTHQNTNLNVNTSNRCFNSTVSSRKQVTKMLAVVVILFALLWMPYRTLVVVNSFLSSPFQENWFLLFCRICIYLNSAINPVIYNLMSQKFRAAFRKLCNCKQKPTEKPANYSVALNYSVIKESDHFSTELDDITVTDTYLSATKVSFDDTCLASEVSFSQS
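Read-out: compound-evoked intracellular calcium rise in TRHR cells, fluo-8 dye, kinetic FDSS fluorescence at 1 s/cycle following a 10-cycle baseline. Cells cultured overnight before dye loading (30 min–1.5 h, RT).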
D1 potentiator = human D1 dopamine receptor positive modulation; AID 504651; potentiation, % at 10 µM; HEK293 TREx D1 cells, calcium flux, dopamine EC20 potentiation; 0.036% of 360,000 active; P21728; in the data active = potentiation above about 30%
D1 agonist = human D1 receptor agonism | P21728 | HEK293 T-REx D1 cells, calcium flux, agonist mode | activation, % at 2 µM | 1% of 360,000 active | AID 504660; in the data active = activation above about 30%
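Tetracycline-induced HEK293 TREx D1 cells, force-coupled to calcium signalling, were dye-loaded with a no-wash calcium kit. Compound was pin-added after a 10 s baseline. Fluorescence was read kinetically at 1 cycle/s for 180 s, with calcium rises flagged as agonism.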
TRHR enhancer-1 = allosterically enhances the human TRH receptor. TRHR cells, fluo-8 calcium fluorescence, EC20 TRH enhancement. 0.66% of 360,000 active. enhancement, % at 2 µM. AID 493056; in the data active = enhancement above about 30%
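TRHR-expressing cells loaded with fluo-8 calcium dye were read kinetically (ex 480/em 530) during compound addition, then stimulated with an EC20 of TRH (10 nM final). Enhancement of the Gq-mediated intracellular calcium response was scored.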
TRHR enhancer-2 = confirmation of human TRH receptor allosteric enhancers. activity change, negative = inhibition, % at 46.1 µM. TRH receptor cell assay, enhancer confirmation qHTS. AID 493076. 970 tested, under 10 active. shares compounds with TRHR enhancer-1;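 note: compound effect scored on response to added TRH at EC20 of 10 nM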
TRHR agonist-2 = confirmation of human TRH receptor agonists; shares compounds with TRHR enhancer-1; TRHR-expressing cells, agonist activation read-out; Potency, µM (titrated, usually from 46.1 µM), usual class: activators; 8% of 970 active; AID 493078; note: nearly all actives have a fitted effect of over 75% in size
Large screens that a line does not name were inactive (follow-up assays come after a bar, where shown); ! = repeats disagree. Compounds with a hit are over-represented: about 4.4% of the library has one in this group of screens. Unless noted, calls come from the whole dose curve; as a rule, active = well fitted curve in the direction sought with a large enough effect; inconclusive = small, poorly fitted or top-dose-only effect, or another doubt; inactive = no such curve, though single readings can be large; an effect the other way counts as inactive or inconclusive.

CCN(CC)S(=O)(=O)c1ccc2c(c1)nc(CN(C)C(=O)c1cccc(Cl)c1)n2C	none
Cc1cccc2cc3c(N)c(C(=O)N4CCc5ccccc54)sc3nc12	TRHR agonist-1 52.6, D1 agonist 126.4 | TRHR enhancer-2 inconclusive | TRHR agonist-2 18.4µM
O=C(NCC(c1ccco1)N1CCc2ccccc21)c1ccccc1 (configuration not stated)	TRHR enhancer-1 51.3 | TRHR enhancer-2 inactive | TRHR agonist-2 inactive
O=C(Nc1c(C(=O)c2ccc(F)cc2)oc2ccccc12)c1cc(-c2ccccc2)on1	none
CCOC(=O)c1ccc(Nc2ncnc3ccccc23)cc1	none
O=C(N/N=C/c1cc(Cl)cc(Cl)c1O)c1ccncc1	USP1 inh 32µM, TRHR agonist-1 40, D1 agonist 68 | TRHR enhancer-2 inconclusive | TRHR agonist-2 21µM
COCCNC(=O)C(c1ccc(OC)cc1)N(C(=O)Cn1nnc2ccccc21)c1cccnc1 (configuration not stated)	TRHR enhancer-1 42 | TRHR enhancer-2 inactive | TRHR agonist-2 inactive
CC(C)NC(=O)c1ccc(CN2CCC(Cc3ccccc3)CC2)cc1	none
COc1cccc(N=C2NC(=O)/C(=C/c3cc([N+](=O)[O-])ccc3O)S2)c1	TRHR agonist-1 55.3, D1 agonist 83.4 | TRHR enhancer-2 inactive | TRHR agonist-2 inconclusive
CCN(CCCNC(=O)c1cc2c(=O)[nH]c3ccc(C)cc3c2s1)Cc1ccccc1	none
Cc1ccc(S(=O)(=O)/N=C2\C=C(Nc3cccc(C(=O)O)c3)C(=O)c3ccccc32)c(C)c1	USP1 inh 10µM, TRHR enhancer-1 60.6 | TRHR enhancer-2 inactive | TRHR agonist-2 inactive
COc1nc2c(s1)C(=O)NCCC2	none
O=C(Nc1ccc(Cc2ccncc2)cc1)c1cccc([N+](=O)[O-])c1	none
COc1cccc(NC(=O)Cn2cc(C(=O)C3CCCCC3)c3ccccc32)c1	none
CN1CCC(=NNC(=O)CSc2ccc(Cl)cc2)CC1	TRHR enhancer-1 44 | TRHR enhancer-2 inactive | TRHR agonist-2 inactive
O=C(Cn1c(=O)n(Cc2ccc(C(=O)NCc3ccccc3Cl)cc2)c(=O)c2ccccc21)Nc1ccc(F)c(Cl)c1	none
Cc1ccc(/C=N/NC(=O)c2ccccc2OCc2cccc(Br)c2)o1	TRHR enhancer-1 58 | TRHR enhancer-2 inactive | TRHR agonist-2 inactive
O=C(O)c1ccccc1Nc1ccc([N+](=O)[O-])cc1	none
COc1ccccc1-c1nn(CCC(=O)Nc2ccccc2)c2nc(C)cc(C)c12	none
O=c1ccc(-c2nc3ccccc3n2Cc2ccc(Cl)cc2)c[nH]1	TRHR enhancer-1 49 | TRHR enhancer-2 inactive | TRHR agonist-2 inactive
Cc1nnc(SCC(=O)NCc2ccc(N(C)C)cc2)c2nn(-c3ccccc3)c(C)c12	none
CCc1ccc(C(C(=O)NCCOC)N(C(=O)Cn2nnc3ccccc32)c2cccnc2)cc1 (configuration not stated)	none
Cc1c(NC(=O)Cn2nc(C(F)(F)F)c3c2CCCC3)c(=O)n(-c2ccccc2)n1C	TRHR enhancer-1 58 | TRHR enhancer-2 inactive | TRHR agonist-2 inactive
O=C(Nc1ccc(Br)cc1)C1CCN(C(=O)c2ccco2)CC1	none
CC(=O)Oc1c(Sc2ccccc2[N+](=O)[O-])c(C)nn1C(C)(C)C	TRHR enhancer-1 57.8 | TRHR enhancer-2 inactive | TRHR agonist-2 inconclusive
CCC1CN(C(=O)N2CCC(C(=O)NCCc3cc(OC)ccc3OC)CC2)c2ccccc2O1 (configuration not stated)	none
S=C(NCc1ccco1)Nc1ccc(N2CCOCC2)cc1	TRHR enhancer-1 52.8 | TRHR enhancer-2 inactive | TRHR agonist-2 inactive
CCN(CC)c1nc2c(s1)C(=O)NCCC2	TRHR enhancer-1 51 | TRHR enhancer-2 inactive | TRHR agonist-2 inactive
CN(C)CCCN(C(=O)c1ccc(Br)s1)c1nc2ccc(F)cc2s1	none
Cc1ccnc(NC(=O)CCC(=O)N(Cc2ccco2)C(C(=O)NC(C)C)c2ccc(F)cc2)c1 (configuration not stated)	TRHR enhancer-1 43.4 | TRHR enhancer-2 inactive | TRHR agonist-2 inactive
O=C(CCc1nc2ccccc2c(=O)[nH]1)Nc1cc(Cl)ccc1N1CCCC1	TRHR enhancer-1 47.1 | TRHR enhancer-2 inactive | TRHR agonist-2 inactive
COc1cc(C(C)=O)ccc1OCCCN1CCC(Cc2ccccc2)CC1	none
CS(=O)(=O)c1ccc(Cl)c(NC(=O)CN2CCCC2c2ccc3c(c2)OCCCO3)c1 (configuration not stated)	TRHR enhancer-1 46 | TRHR enhancer-2 inactive | TRHR agonist-2 inactive
COc1ccc(C2C(C(C)=O)=C(C)N=c3s/c(=C/c4ccc5c(c4)OCO5)c(=O)n32)cc1 (configuration not stated)	TRHR agonist-1 38 (no result: USP1 inh) | TRHR enhancer-2 inactive | TRHR agonist-2 inconclusive
COc1ccccc1Cc1nc2ccccc2nc1SCC(=O)Nc1c(C)cccc1C	none
O=C(OCc1cc(=O)n2nc(C3CCCCC3)sc2n1)c1ccccc1Cl	none
O=C(Cn1c(=O)n(Cc2ccco2)c(=O)c2sc3ccccc3c21)Nc1ccccc1C(F)(F)F	none
COc1cccc(-n2c(=O)c3c4c(sc3n(Cc3ccc(F)cc3Cl)c2=O)CCCC4)c1	none
CCOC(=O)N1CCC(NC(=O)c2cnn(-c3ccc(C)cc3)c2-n2cccc2)CC1	none
CC(=O)c1c(C)[nH]c(C(=O)COC(=O)COc2ccccc2F)c1C	TRHR enhancer-1 51.9 | TRHR enhancer-2 inactive | TRHR agonist-2 inactive
CCn1c(CNC(=O)COc2ccc(C(C)C)cc2)nnc1SCC(=O)Nc1cc(F)ccc1C	TRHR enhancer-1 41 | TRHR enhancer-2 inactive | TRHR agonist-2 inactive
COC(=O)C1=C(C)N(Cc2ccccc2)C(=NCC(C)C)N[C@H]1c1cccc(C(F)(F)F)c1	none (no result: D1 antagonist, TRHR agonist-1, D1 potentiator, D1 agonist, TRHR enhancer-1)
Cc1cc(NC(=O)CSCC(=O)Nc2cc(C(F)(F)F)ccc2N2CCOCC2)no1	none
Cc1c(NC(=O)Cn2nc(C(=O)O)c3ccccc3c2=O)c(=O)n(-c2ccccc2)n1C	TRHR enhancer-1 46 | TRHR enhancer-2 inactive | TRHR agonist-2 inactive
Oc1c(C=C2N=c3ccccc3=N2)sc(=S)n1C1CCCCC1	TRHR enhancer-1 41.2! | TRHR enhancer-2 inactive | TRHR agonist-2 inactive
COc1ccc2c(c1)cc(C(=O)N/N=C/c1c(O)c(C(=O)O)cc3ccccc13)n2C	TRHR agonist-1 33.4 | TRHR enhancer-2 inconclusive | TRHR agonist-2 18.4µM

From PubChem
